Bioassay records deposited in PubChem by National Center for Advancing Translational Sciences (NCATS).
HCV inhibitor – inhibitors of hepatitis C virus infection; Potency, µM (highest dose often 41.8 µM), actives largely listed as inhibitors; 3.4% of 340,000 active; Huh7.5.1 HCVcc-Cre infection, luciferase reporter, 44 h
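Compounds are dispensed onto cells plated 4 h earlier at 1,000 per well, with HCVcc-Cre virus (about 0.5 moi) added next. Following 44 h of culture, luminescent signal is measured for 15 sec after 15 min with substrate at room temperature.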
AMA1-RON2 inh – AMA1-RON2 (P. falciparum) interaction inhibition; Potency, µM (titrated, usually from 58.2 µM), hits mostly inhibitors; 0.2% of 360,000 active; AID 720542; AlphaScreen AMA1-biotinylated RON2 peptide binding; further: nearly all actives have a fitted effect of over 45% in size
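AMA1 (3D7) with his tag at 25 nM final met compounds first, then biotinylated RON2 peptide at 25 nM; detection used donor plus acceptor beads, 10 µg/mL apiece, read by AlphaScreen after 30 min at room temperature.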
Pf growth 96h – P. falciparum growth inhibition at 96 hour, primary screen for plastid delayed-death inhibitors; P. falciparum luciferase reporter growth, 96 h; Potency, µM (titrated, usually from 28.7 µM), most hits filed as inhibitors; 6.9% of 320,000 active
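Readout is luminescence from an integrated firefly luciferase in P. falciparum. Red cells, 2% hematocrit and 0.05% parasitemia final, were cultured with compound through two parasite generations (96 hours) at 37 C, 5% CO2.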
Pf growth 48h – P. falciparum growth inhibition at 48 hours (one generation) | P. falciparum luciferase growth in erythrocytes, 48 h | Potency, µM (highest dose often 28.7 µM), hits mostly inhibitors | 5.9% of 310,000 active
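In quantitative HTS format, infected erythrocytes bearing luciferase-reporter parasites were treated for a single generation at 37 C. Luminescence after adding detection reagent served as the growth measure.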
Numbers stand for hits; i = inactive; ? = inconclusive; nt = no result given; [ ] = remark or other dose. In the library only some 11% were active in any assay of this set; here they are far more common. The call rests on the fitted dose curve; in most records, active means well fitted curve in the direction sought with a large enough effect; inconclusive means small, poorly fitted or top-dose-only effect, or another doubt; inactive means no such curve, though single readings can be large; an effect the other way counts as inactive or inconclusive.

SMILES | HCV inhibitor | AMA1-RON2 inh | Pf growth 96h | Pf growth 48h
Cc1ccc(NS(=O)(=O)c2ccc(C(=O)N3CCCCCCC3)cc2)cc1 | i | i | 2.08µM | ?
Cc1cc(=O)[nH]c(N2CCN(Cc3ccccc3)CC2)n1 | i | i | i | i
COCCNS(=O)(=O)c1ccc(SC)cc1 | i | i | nt | i
CCN1C(=O)/C(=C2/C=Cc3ccccc3N2CC)SC1=S | i | 10µM | ? | i
C/C(=N/NS(=O)(=O)c1cc(C)ccc1C)c1ccncc1 | i | i | 11.7µM | i
CN1C(=O)N(C)C2(c3ccccc3)Nn3c(s/c(=C/c4ccccc4F)c3=O)=NC12c1ccccc1 (stereo not given) | i | nt | nt | i
CC(C)N1CCN(Cc2cn[nH]c2C2CCCCC2)CC1CCO (stereo not given) | i | i | i | i
Cc1ccc(C(=O)CSc2nnc(N)s2)c(C)c1 | i | i | i | i
OC1(c2ccc(Br)cc2)CCN(Cc2cccc(Br)c2)CC1 | i | i | 4.7µM | ?
COc1cc2nc(SCc3c(C)noc3C)n(CCC3=CCCCC3)c(=O)c2cc1OC | i | i | 1.7µM | ?
O=C(NCc1ccccc1)C1CCCN(C(=O)c2ccc(F)cc2)C1 (stereo not given) | i | i | i | i
CCN1CCN(C(=O)C2CCN(S(=O)(=O)c3ccc4c(c3)NC(=O)C(C)S4)CC2)CC1 (stereo not given) | i | i | 2.9µM | ?
c1ccc(Cn2c(CSc3nnnn3-c3ccccc3)nc3ccccc32)cc1 | i | i | 15µM | ?
Cc1ccc(-c2cccc(C3CC=CC4C3C(=O)N(Cc3ccccc3)C4c3ccc4ccccc4c3)c2)cc1 (stereo not given) | i | i | ? | ?
CN1CCC(CO)(Cc2ccccc2)CC1 | i | i | 3.7µM | i
CC(C)(CO)NC(=O)c1ccc2c(c1)C(=O)c1ccccc1-2 | i | i | i | nt
Cc1ccc(C(=O)N2CCN(S(=O)(=O)c3ccc(C)cc3)CC2)cc1 | i | i | 13.1µM | i
O=C(Nc1ccccc1F)N(CCCN1CCOCC1)Cc1cc2cc3c(cc2[nH]c1=O)OCCO3 | ? | i | i | ?
COc1cccc(Nc2nc(-c3sc(NC(=O)CC(C)C)nc3C)cs2)c1 | i | i | 13µM | ?
COc1ccc(C(=O)NNC(=O)C(=O)NC2CCCCC2)cc1 | i | i | ? | i
CC(C)(C)c1cc(NC(=O)COc2ccc(Br)cc2)n(-c2ccccc2)n1 | i | i | ? | nt
CC1Sc2ccc(C(=O)Nc3ccccc3OC(F)F)cc2NC1=O (stereo not given) | i[8.37 µM] | i | i | i
CCOC(=O)c1c(C)c(C(=O)NCc2cccnc2)c(C)n1CC | i | i | 3.7µM | i
CC(=O)C(Cc1ccccc1)NC(=O)CCl (stereo not given) | i | i | i | ?
COC(=O)C1=C(C)N(Cc2ccccc2)C(=NCCc2ccccn2)N[C@H]1c1cccc(F)c1 | i | i | 8.3µM | 12µM
SMILES | HCV inhibitor | AMA1-RON2 inh | Pf growth 96h | Pf growth 48h
Cc1cc(Br)c2[nH]cc(CCNC(=O)c3ccco3)c2c1 | 13µM | i | ? | ?
CNc1nc(C23CC4CC(CC(C4)C2)C3)cs1 | i | i | i | ?
FC(F)(F)c1ccc(C2[C@H]3CN(Cc4ccc(-c5ccccc5)cc4)[C@H](c4ccccc4)C34CC2(c2cccnc2)C4)cc1 (stereo not given in full) | i | i | 0.415µM | 3.29µM
Cc1cc(C)nc(SCC(=O)N(C)CC(=O)Nc2c(Cl)cccc2Cl)n1 | i | i | i | i
Cc1ccc(-c2csc(NC(=O)c3cc([N+](=O)[O-])ccc3N3CCOCC3)n2)cc1 | i | i | i | i
O=C(NCCc1ccccc1)C1CCN(S(=O)(=O)c2cccnc2)CC1 | i | i | 7.4µM | nt
CCC(=O)Nc1cc(C(=O)OCc2ccc(C(=O)Oc3ccccc3)cc2)ccc1C | i | i | i | i
CCOc1ccc(N(CC(=O)NC2CCCC2)C(=O)CSc2nnc(COc3ccccc3)o2)cc1 | 22.4µM | i | 7.38µM | nt
Cn1nccc1C(=O)Nc1cccc(S(=O)(=O)N2CCOCC2)c1 | i | i | i | i
COc1ccc(COC(=O)C2=C(C)NC(=O)NC2c2ccc(O)c(OC)c2)cc1 (stereo not given) | i | i | 10µM | nt
CC(C)(C)S(=O)(=O)N1C[C@@H]2C(=CC[C@H]3C(=O)N(c4ccccc4)C(=O)[C@@H]23)[C@@H]1CCO | i | i | nt | nt
COCCCNC(=S)N1CCN(c2nc(-c3ccccc3)cs2)CC1 | 13µM | i | ? | i
Cc1cccc(CNC(=O)C2CCC(=O)N(CCc3cccc(F)c3)C2)n1 (stereo not given) | i | i | i | i
C=CCNC(=S)N(CC=C)C1CCS(=O)(=O)C1 (stereo not given) | i | i | i | i
COc1ccc(NC(=O)N(C)C[C@H]2OCc3cn(nn3)CCCC(=O)N([C@@H](C)CO)C[C@@H]2C)cc1 | nt | i | nt | nt
COc1ccccc1-n1c(C)nnc1SCC(=O)Nc1cccc(C(C)=O)c1 | i | i | i | i
Cc1ccccc1OCc1nc2ccccc2c(=O)n1/N=C/c1c[nH]c2ccccc12 | ? | i | ? | i
O=C(/C=C/c1ccc([N+](=O)[O-])s1)N1CCCC1 | ? | i | 10.4µM | 13.1µM
O=C(CO)N/N=C/c1ccccc1F | i | i | i | i
COc1ccccc1Sc1nc(-c2ccccc2)ncc1OC | ? | i | ? | ?
Cc1nc(SCc2ccccc2)c(C(F)(F)F)c(=O)[nH]1 | i | i | 5.2µM | i
COc1cc(/C=C(\C#N)C(=O)Nc2cccc(C(=O)O)c2)ccc1OCc1ccc(C)cc1 | i | i | i | i
Cc1ccc(Cn2cc(CCC(=O)O)c3ccccc32)cc1 | i | i | 4.7µM | nt
CC(C)(C)C1=CC(O)(c2ccccc2)C=C(C(C)(C)C)C1=O | ? | i | ? | 10µM
O=C(CSc1nc2nn(-c3ccccc3)c(=O)c-2c2n1CCCCC2)Nc1ccc(OC(F)F)cc1 | ? | i | nt | nt
SMILES | HCV inhibitor | AMA1-RON2 inh | Pf growth 96h | Pf growth 48h
Cc1ccc([C@H]2C[C@H](O)[C@@H](n3cc(-c4ccc(F)cc4)nn3)CN2CC2CCCCC2)cc1 | nt | i | nt | nt
O=C(Nc1ccc2c(c1)CCC2)c1cccc(S(=O)(=O)N2CCN(c3ccccc3)CC2)c1 | 0.56µM | i | ? | nt
CCn1c(=O)n(C)c2c(=O)n(C)c(=O)n(C)c21 | i | i | nt | nt
CC1=CC(=O)Nc2ncccc2O1 | nt | i | nt | nt
FC(F)(F)c1cccnc1Oc1ccc(C2=NCCS2)cc1 | i | i | 2.62µM | ?
COc1ccc(Nc2ncnc3scc(-c4ccc(OC)cc4)c23)cc1 | 6.3µM | i | 9.3µM | i
CCO[C@@H]1OC(C(=O)Nc2ccccc2)=C[C@H](c2csc3ccccc23)[C@H]1CCCO | i | i | ? | 7.4µM
CC(NCc1ccc2c(c1)OCO2)C(=O)NC1CCCCC1 (stereo not given) | i | i | ? | i
COCCN=C1N[C@@H](c2cccc(C(F)(F)F)c2)C(C(=O)OC)=C(C)N1Cc1ccccc1 | i | i | 4.7µM | ?
O=C(Nc1ccccc1N1CCCCC1)c1ccc(Cl)c([N+](=O)[O-])c1 | 13µM | ? | i | i
CNCCCOc1ccc(C(C)(C)c2ccccc2)cc1 | nt | nt | 9.28µM | nt
CCN(CC)CCN(C)Cc1nc(C(c2ccccc2)c2ccccc2)no1 | i | i | 9.28µM | ?
COc1ccc(CC(=O)Oc2ccc(F)c(F)c2)cc1S(=O)(=O)N1CCOCC1 | i | i | i | i
N#CC1=C(N)Oc2cc(N)ccc2C1c1ccc(F)cc1F (stereo not given) | ? | i | 5.86µM | i
COc1ccccc1CNC(=O)c1cc(-c2ccccc2C)n(CC2CC(c3cccc([N+](=O)[O-])c3)=NO2)n1 (stereo not given) | ? | i | ? | 5.2µM
